Laboratory results from PubChem BioAssay (NCI).
This is part of a sample that, as a whole, favours compounds with a hit. Of some 83,000 tested, about 20% had one in any assay.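 In brief: 96-well plates, 48 h treatment, single concentration, percent growth endpoint.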 Calls of active or inactive are those of the source. The calls were made as follows: active = growth percent below 10; inactive = the rest.

Tested on: SN12C renal
Experiment: NCI-60 one-dose screen, 48 h (100 = growth as untreated, 0 = no growth, -100 = all killed)
Settings: 10 µM unless noted

SMILES | growth
O=C1COCCN1c1ccc(NCc2cn(Cc3ccc(F)cc3)c3ccccc23)cc1 | 64.3% (inactive)
CC(=O)Nc1ccc2nc3ccc(NC(C)=O)cc3[n+](-c3ccccc3)c2c1 | 104% (inactive)
CCCCNC(=O)NS(=O)(=O)Cc1ccccc1 | 113% (inactive)

Tested on: UO-31 renal
Experiment: as above
Settings: 10 µM unless noted

SMILES | growth
NC1=NC(=O)NC1(c1ccccc1)c1ccccc1 | 96.3% (inactive)
N#C/C(C(=O)c1ccccc1)=C1/C(=O)Nc2ccccc21 | 73.4% (inactive)
CN(Cc1cccc(C(F)(F)F)c1)C(=O)[C@@H](CC(=O)N1CCC(N2CCCCC2)CC1)N1C(=O)[C@@H](N2C(=O)OC[C@@H]2c2ccccc2)[C@H]1/C=C/c1ccccc1 | 83.4% (inactive)
CCOc1ccc(S(=O)(=O)Nc2ccc3c(c2)N(S(=O)(=O)CC)CCC3)cc1 | 80.9% (inactive)
CCOC(=O)C(=Cc1ccccc1[N+](=O)[O-])C(=O)OCC | 41.5% (inactive)
COc1cc(/C=C/C(=O)/C=C/c2ccc(-n3ccnc3C)cc2)ccc1O | 4.27% (active)
CCOC(=O)CC(c1ccccc1)C(C#N)c1ccccc1 (stereo unspecified) | 84% (inactive)
Cc1ccc(C2=C/C(=C/c3ccc(Br)cc3)C(=O)N2CCc2ccc(S(N)(=O)=O)cc2)cc1 | 61.8% (inactive)
Cc1ccc(NC(=O)N[C@@H](Cc2cc(F)cc(F)c2)C(=O)N[C@@H]2C(=O)N3CCC[C@H]3C(=O)N3CCCC[C@H]3C(=O)N[C@@H](C)C(=O)N3C[C@H](C)C[C@H]3C(=O)O[C@H]2C)cc1 | 25.2% (inactive)
C=C(C)[C@@H]1CC[C@]2(C)[C@H](CC[C@@H]3[C@@H]([C@@](C)(O)CCC=C(C)C)CC[C@]32C)[C@@]1(C)CCC(=O)O | -93.1% [100 µM] (active)
C=CCCCCCCCCC(=O)OC(C)C | 88.9% (inactive)
O=C1Nc2ccccc2/C1=C/C(=O)c1ccc(N2CCCCC2)cc1 | 47.4% (inactive)
O=C(N=c1n(-c2ccccc2)nc2n1CCN2C1=NCCN1C(=O)c1ccc(Cl)cc1)c1ccc(Cl)cc1 | 59.8% (inactive)
CC1=CC[C@@H]2C(C)(C)[C@@H](O)CC[C@@]2(C)[C@@H]1COc1ccc2ccc(=O)oc2c1 | 2.21% (active)
CSc1nc2sc3cc(Cl)c(Cl)cc3n2c(=N)c1C#N | 69.3% (inactive)
COc1ccc(C(=O)CCC(=O)O)cc1 | 71.7% (inactive)
O=C(CCNCc1ccccc1)c1ccccc1 | 95.9% (inactive)
NC(=O)CC1C=CCC1 (stereo unspecified) | 91.5% (inactive)
CCNc1cc2c(cc1Br)-c1ccccc1C2=O | 55.1% (inactive)

SMILES | growth
O=C(O)c1cn(C2CC2)c2cc(N3CCN(Cc4c(O)ccc5ccccc45)CC3)c(F)cc2c1=O | 40.1% (inactive)
CCOC(=O)COc1ccc2c(c1)O/C(=C\c1ccc(O)cc1)C2=O | 78.5% (inactive)
Nc1cc(NN=C(c2ccc(O)cc2)c2ccc(O)cc2)c([N+](=O)[O-])cc1[N+](=O)[O-] | -88.7% (active)
CCCCCCNC(=O)Nc1ncnc2c1ncn2-c1ccccc1 | 58.4% (inactive)
C[C@]12CCc3c(ccc4cc(O)ccc34)[C@@H]1CC[C@H]2O | 87.2% (inactive)
Nc1nc(Nc2ccccc2)c2ncn(Cc3ccc4c(c3)OCO4)c2n1 | 49.3% (inactive)
COc1ccc(OC)c(NC=O)c1 | 92% (inactive)
Fc1cc2[nH]ncc2c2c3c(c(-c4cn[nH]c4)nc12)CCCC3 | -13.7% (active)
CCN(CC)CCCCCCNc1cccc2cc(Br)cnc12 | 61% (inactive)
O=C(CSc1nc2ccc([N+](=O)[O-])cc2[nH]1)Nc1cccc(Cl)c1 | 9.96% (active)
CCN(CC)CCCOc1ccc2c(c1)O/C(=C\c1cccc(OC)c1)C2=O | 73.8% (inactive)
CC1(C)C(=O)/C(=C\c2ccco2)C[C@]2(C)[C@H]3CC=C4[C@@H]5C[C@](C)(C(=O)O)CC[C@]5(C)CC[C@@]4(C)[C@]3(C)CC[C@@H]12 | -95.5% [100 µM] (active)
C=C(C)[C@@H]1CC[C@]2(C(=O)NCCCCCCN(CCCN)CCCN)CC[C@]3(C)[C@H](CC[C@@H]4[C@@]5(C)CC[C@H](OCCCN)C(C)(C)[C@@H]5CC[C@]43C)[C@@H]12 | 53.4% [100 µM] (inactive)
C=C(C)[C@@H]1CC[C@]2(COC(=O)c3ccccc3C(=O)O)CC[C@]3(C)[C@H](CC[C@@H]4[C@@]5(C)CC[C@H](OC(=O)c6ccccc6C(=O)O)C(C)(C)[C@@H]5CC[C@]43C)[C@@H]12 | 27.7% [100 µM] (inactive)
COc1ccc2c(c1)c(-c1noc(-c3cn(C)c4ncc(F)cc34)n1)cn2C | 85.1% (inactive)
c1ccc(-c2nnc(-c3c[nH]c4ncccc34)s2)cc1 | 51.6% (inactive)
O=C1COCCN1c1ccc(NCc2cn(Cc3ccc(F)cc3)c3ccccc23)cc1 | 40.6% (inactive)
CC(=O)Nc1ccc2nc3ccc(NC(C)=O)cc3[n+](-c3ccccc3)c2c1 | 93.3% (inactive)
CCCCNC(=O)NS(=O)(=O)Cc1ccccc1 | 82.8% (inactive)
